{
  "source": "the supplement of paper PMC9492666",
  "note": "Structures can show the parent of a compound that is named as a salt.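 Note: viability read by CCK-8 kit in 96-well plates, part of a combination screen pairing lipid-metabolism-targeting compounds with erastin.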",
  "data": [
    {"test_system": "HCC1937", "assay": "relative cell viability, compound + erastin, vs DMSO (fraction of DMSO control); higher = less growth inhibition", "conditions": "72 h", "values": [
      {"smiles": "COc1cccc(-n2c(=O)[nH]c3cc(Cl)n(-c4ccc(-c5cccc(OC)c5O)cc4)c3c2=O)c1", "note": "+ CCOc1ccccc1-n1c(C(C)N2CCN(C(=O)COc3ccc(Cl)cc3)CC2)nc2ccccc2c1=O [erastin]", "relative cell viability": 0.66},
      {"smiles": "COc1ccc(C2(CNC(=O)c3ccc(NC(=O)c4ccco4)cc3)CCOCC2)cc1", "note": "+ CCOc1ccccc1-n1c(C(C)N2CCN(C(=O)COc3ccc(Cl)cc3)CC2)nc2ccccc2c1=O [erastin]", "relative cell viability": 0.518},
      {"smiles": "COc1ccc(C(=O)/C=C/c2ccccc2)cc1", "note": "[4'-Methoxychalcone] + CCOc1ccccc1-n1c(C(C)N2CCN(C(=O)COc3ccc(Cl)cc3)CC2)nc2ccccc2c1=O [erastin]", "relative cell viability": 0.54},
      {"smiles": "CC(C)C1=CC2=CC[C@@H]3[C@](C)(CCC[C@@]3(C)C(=O)O)[C@H]2CC1", "note": "[Abietic Acid] + CCOc1ccccc1-n1c(C(C)N2CCN(C(=O)COc3ccc(Cl)cc3)CC2)nc2ccccc2c1=O [erastin]", "relative cell viability": 0.673},
      {"smiles": "C[C@H](CCC(=O)O)[C@H]1CC[C@H]2[C@@H]3C[C@H](O)[C@@H]4C[C@H](O)CC[C@]4(C)[C@H]3CC[C@]12C", "note": "[Hyodeoxycholic acid] + CCOc1ccccc1-n1c(C(C)N2CCN(C(=O)COc3ccc(Cl)cc3)CC2)nc2ccccc2c1=O [erastin]", "relative cell viability": 0.767},
      {"smiles": "CC1(N)CCN(c2cnc(-c3cccc(Cl)c3Cl)c(N)n2)CC1", "note": "[SHP099 hydrochloride] + CCOc1ccccc1-n1c(C(C)N2CCN(C(=O)COc3ccc(Cl)cc3)CC2)nc2ccccc2c1=O [erastin]", "relative cell viability": 0.729},
      {"smiles": "N[C@@H](Cc1c[nH]cn1)C(=O)O", "note": "[histidine] + CCOc1ccccc1-n1c(C(C)N2CCN(C(=O)COc3ccc(Cl)cc3)CC2)nc2ccccc2c1=O [erastin]", "relative cell viability": 0.592},
      {"smiles": "CC(C)CCC[C@@H](C)[C@H]1CC[C@H]2[C@@H]3CC=C4C[C@@H](O)CC[C@]4(C)[C@H]3CC[C@]12C", "note": "[Cholesterol] + CCOc1ccccc1-n1c(C(C)N2CCN(C(=O)COc3ccc(Cl)cc3)CC2)nc2ccccc2c1=O [erastin]", "relative cell viability": 0.901},
      {"smiles": "Cc1nc(-c2nc(-c3ccc(OC(F)(F)F)cc3)no2)nn1Cc1cccc(N2CCC(S(C)(=O)=O)CC2)c1", "note": "+ CCOc1ccccc1-n1c(C(C)N2CCN(C(=O)COc3ccc(Cl)cc3)CC2)nc2ccccc2c1=O [erastin]", "relative cell viability": 0.647},
      {"smiles": "CCC(=O)O[C@]1(C(=O)CCl)[C@@H](C)C[C@H]2[C@@H]3C[C@H](F)C4=CC(=O)C=C[C@]4(C)[C@@]3(F)[C@@H](O)C[C@@]21C", "note": "[Halobetasol Propionate] + CCOc1ccccc1-n1c(C(C)N2CCN(C(=O)COc3ccc(Cl)cc3)CC2)nc2ccccc2c1=O [erastin]", "relative cell viability": 0.708},
      {"smiles": "Nc1ccc(C(=O)O)c(O)c1", "note": "[Aminopar] + CCOc1ccccc1-n1c(C(C)N2CCN(C(=O)COc3ccc(Cl)cc3)CC2)nc2ccccc2c1=O [erastin]", "relative cell viability": 0.773},
      {"smiles": "COC(=O)c1sccc1S(=O)(=O)Nc1ccc(Nc2ccccc2)cc1OC", "note": "+ CCOc1ccccc1-n1c(C(C)N2CCN(C(=O)COc3ccc(Cl)cc3)CC2)nc2ccccc2c1=O [erastin]", "relative cell viability": 0.529},
      {"smiles": "CC1=C(/C=C/C(C)=C/C=C/C(C)=C/C=C/C=C(C)/C=C/C=C(C)/C=C/C2=C(C)C(=O)[C@@H](O)CC2(C)C)C(C)(C)C[C@H](O)C1=O", "note": "[Astaxanthin] + CCOc1ccccc1-n1c(C(C)N2CCN(C(=O)COc3ccc(Cl)cc3)CC2)nc2ccccc2c1=O [erastin]", "relative cell viability": 0.674},
      {"smiles": "CN(C)C(=N)NC(=N)N", "note": "[Metformin hydrochloride] + CCOc1ccccc1-n1c(C(C)N2CCN(C(=O)COc3ccc(Cl)cc3)CC2)nc2ccccc2c1=O [erastin]", "relative cell viability": 0.943},
      {"smiles": "CCCCCCCCCCC#CC#CCCCCCCCCC(=O)O", "note": "[10,12-Tricosadiynoic acid] + CCOc1ccccc1-n1c(C(C)N2CCN(C(=O)COc3ccc(Cl)cc3)CC2)nc2ccccc2c1=O [erastin]", "relative cell viability": 0.648},
      {"smiles": "Cc1cc(SCc2sc(-c3ccc(C(F)(F)F)cc3)nc2C)ccc1OCC(=O)O", "note": "+ CCOc1ccccc1-n1c(C(C)N2CCN(C(=O)COc3ccc(Cl)cc3)CC2)nc2ccccc2c1=O [erastin]", "relative cell viability": 0.529},
      {"smiles": "O=C(Oc1ccc([N+](=O)[O-])cc1)N1CCN(Cc2cccc(Oc3ccccc3)c2)CC1", "note": "+ CCOc1ccccc1-n1c(C(C)N2CCN(C(=O)COc3ccc(Cl)cc3)CC2)nc2ccccc2c1=O [erastin]", "relative cell viability": 0.199}
    ]}
  ]
}
